TEAD-YAP block: TEAD-YAP interaction inhibition; inhibition, % at 9.12 µM; HEK-TIYL cells, TEAD-Gal4/YAP UAS-luciferase luminescence; AID 1259422; 640,000 tested, 1.4% active; in the data active means inhibition above about 32%
MITF inh: inhibitors of human MITF; AlphaScreen MITF homodimerization, bead proximity signal; inhibition, % at 2.6 µM; 650,000 tested, 0.91% active; AID 1259374; in the data active means inhibition above about 50%
Target sequence (O75030 whole entry, looked up): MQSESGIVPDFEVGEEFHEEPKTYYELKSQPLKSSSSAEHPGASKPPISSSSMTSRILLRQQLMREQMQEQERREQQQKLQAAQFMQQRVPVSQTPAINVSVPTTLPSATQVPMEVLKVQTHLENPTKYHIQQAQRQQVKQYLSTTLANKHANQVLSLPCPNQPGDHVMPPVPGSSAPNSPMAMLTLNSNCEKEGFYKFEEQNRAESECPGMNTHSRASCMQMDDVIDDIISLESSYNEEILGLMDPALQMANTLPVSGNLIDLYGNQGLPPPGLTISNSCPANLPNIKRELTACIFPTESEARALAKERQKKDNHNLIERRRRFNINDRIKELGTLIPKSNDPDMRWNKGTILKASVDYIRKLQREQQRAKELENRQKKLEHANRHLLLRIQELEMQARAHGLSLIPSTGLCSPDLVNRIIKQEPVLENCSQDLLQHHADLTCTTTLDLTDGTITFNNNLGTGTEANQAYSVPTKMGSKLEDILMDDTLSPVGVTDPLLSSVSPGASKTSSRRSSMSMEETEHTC
GPR151 ag: human GPR151 activation; Q8TDV0; PathHunter beta-arrestin GPR151 cells, luminescence; activation, % at 11.2 µM; 650,000 tested, 1% active; AID 1508602; in the data active means activation above about 4.9%
FBW7 activator: human FBW7 E3 ligase activation, primary screen | Q969H0 | AlphaScreen FBW7–phospho-cyclin E peptide binding, activator screen | normalized activity (activation), % at 26.1 µM | 650,000 tested, 0.13% active | AID 1259310; in the data active means normalized activity above about 1.9%;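 further: purified mutant Fbw7 with reduced substrate affinity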
GPR151 confirm: confirmation of human GPR151 activators. activation, % at 11.2 µM. shares compounds with GPR151 ag. 6,700 tested, under 10 active. GPR151 PathHunter beta-arrestin cells, luminescence, 90 min; % of EA-reagent control over plate median;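 active means mean percent activation across replicates above the confirmation screen cutoff of 4.91%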
GPR119 counter: activates human GPR119 in a GPR151 counter-screen | shares compounds with GPR151 ag | GPR119 PathHunter beta-arrestin cells, luminescence, 90 min; 0 = compound-well median, 100 = enzyme-acceptor control | activation, % at 11.2 µM | 6,700 tested, 0.3% active;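 active means mean percent activation in the counterscreen above 29.09%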;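 further: counterscreen on off-target GPR119 to flag nonselective hits from the GPR151 activator screen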
Large screens that a line does not name were inactive (follow-up assays come after a bar, where shown); ! = not active in a repeat. Hits are enriched below; roughly 3.5% of the tested compounds scored in any of these assays.

O=C(c1ccc2cc[nH]c2c1)N1CCNCC1	none
CCOc1ccc(NC(=O)Nc2nnc(CSCc3ccccc3)s2)cc1	GPR151 ag 7.0 | GPR151 confirm inactive | GPR119 counter inactive
COC(=O)C(Cc1c[nH]c2ccccc12)NC(=O)C(C)C (configuration not stated)	none
COc1cc2sc(=NC(=O)C3COc4ccccc4O3)n(C)c2cc1OC (configuration not stated)	GPR151 ag 6.6 | GPR151 confirm inactive | GPR119 counter inactive
O=C(NCc1ccccc1)c1cc2cc([N+](=O)[O-])ccc2oc1=O	GPR151 ag 13 | GPR151 confirm inactive | GPR119 counter inactive
O=C(N/N=C/c1ccc(F)cc1)c1ccccc1[N+](=O)[O-]	GPR151 ag 7.0 | GPR151 confirm inactive | GPR119 counter inactive
CCCOc1ccc(N2C(=O)CC(NCCCc3ccccc3)C2=O)cc1 (configuration not stated)	GPR151 ag 6.1 | GPR151 confirm inactive | GPR119 counter inactive
COc1cc(OC)cc(C(=O)N2CCN(Cc3ccc(C)cc3)CC2)c1	none
c1ccc(-c2nnc3n2CCN(Cc2cccn2-c2nccs2)CC3)cc1	none
O=C(COc1ccccc1)Nc1ccc2nn(-c3ccccc3)nc2c1	none
CC1(C)CC(=O)C(C(c2cccc(OCc3ccccc3)c2)C2C(=O)CC(C)(C)CC2=O)C(=O)C1	none
CCOC(=O)C1=C(C)N=c2s/c(=C\c3ccc(C)cc3)c(=O)n2C1c1ccccc1OC (configuration not stated)	GPR151 ag 8.6 | GPR151 confirm inactive | GPR119 counter inactive
Cc1cccc(NC(=O)c2cc(S(=O)(=O)N3CCC(C)CC3)ccc2F)c1	none
Cn1nccc1Nc1nccc(Nc2ccccc2)n1	GPR151 ag 7.5 | GPR151 confirm inactive | GPR119 counter inactive
Cc1cc(NCc2ccccc2)nc(-c2ccc(N3CCN(C)CC3)cc2)n1	GPR151 ag 14.3 | GPR151 confirm inactive | GPR119 counter inactive
CSc1nccc(-c2cc(Cl)c3c(c2)CC(CNC(=O)c2cc(C)n(C)n2)O3)n1 (configuration not stated)	none
O=C(O)c1cccc(N2CCCC2=O)c1	GPR151 ag 5.4 | GPR151 confirm inactive | GPR119 counter inactive
O=C(NCCCSc1ccc(Br)cc1)Nc1ncccn1	GPR151 ag 5.2 | GPR151 confirm inactive | GPR119 counter inactive
O=C(Nc1nc(-c2ccccc2)cs1)c1cc([N+](=O)[O-])ccc1Br	none
O=C1CC(c2ccc(Cl)cc2)CC2=C1C(c1cc3c(cc1Br)OCO3)Nc1ccccc1N2 (configuration not stated)	GPR151 ag 9.0 | GPR151 confirm inactive | GPR119 counter inactive
O=C(Nc1ccc2c(c1)OCO2)c1ccc(C(=O)Nc2ccc3c(c2)OCO3)nc1	none
Cc1ccc(S(=O)(=O)NCC(=O)NN=C2CCC(C)CC2)cc1 (configuration not stated)	GPR151 ag 6.5 | GPR151 confirm inactive | GPR119 counter inactive
Cc1ccc(NC(=O)C2CCCN2c2nn3c(=O)cc(C)nc3s2)c(Cl)c1 (configuration not stated)	GPR151 ag 5.0 | GPR151 confirm inactive | GPR119 counter inactive
CC(=O)N1CCN(Cc2cccc(F)c2)CC1	GPR151 ag 5.4 | GPR151 confirm inactive | GPR119 counter inactive
Nc1ncc(Br)cc1S(=O)(=O)NC1CCCCCCC1	GPR151 ag 7.3 | GPR151 confirm inactive | GPR119 counter inactive
CC(=O)c1ccc(S(=O)(=O)NCCc2cn3ccc(C)cc3n2)cc1	GPR151 ag 5.0 | GPR151 confirm inactive | GPR119 counter inactive
O=C(COc1ccc(Cl)cc1)NCCCS(=O)(=O)N1CCN(c2ncccn2)CC1	GPR151 ag 7.5 | GPR151 confirm inactive | GPR119 counter inactive
CC1(C)CC(=O)N(CC(=O)O)c2ccccc2S1(=O)=O	none
Cc1ccc(C)c(N2CCN(C(=O)CCc3nc(-c4ccccc4F)no3)CC2)c1	GPR151 ag 5.5 | GPR151 confirm inactive | GPR119 counter inactive
O=C(NCCN1CCOCC1)c1cccc(-n2ncc3cc(Nc4ccccc4Cl)ccc32)n1	GPR151 ag 4.9 | GPR151 confirm inactive | GPR119 counter inactive

Bioassay records as filed in PubChem.
